In assay [1] the target is Thyrotropin receptor (Homo sapiens) (UniProt P16473). The experiment in a line: qHTS Assay for Antagonists of the Thyroid Stimulating Hormone Receptor (AID 488980). Also: series mostly up to about 58 µM; 0% is about no effect. In outline: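 Inhibition of TSH-stimulated cAMP accumulation was quantified by homogeneous time-resolved FRET in TSHR-transfected HEK293 cells. Agonist: TSH, 4 nM final (EC80).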
For orientation: Quantitative high-throughput screening tests each substance at several concentrations.

For assay [2], the target named is D(1A) dopamine receptor (Homo sapiens) (UniProt P21728). The experiment in a line: HTS Assay for Allosteric Agonists of the Human D1 Dopamine Receptor: Primary Screen for Agonists (AID 488981). Also: 0% is about no effect. In outline:
(§1)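 Tetracycline-induced HEK293 T-REx cells force-coupled to calcium signalling were incubated overnight at 30 C and dye-loaded at room temperature. Calcium flux over 180 s after compound addition flagged agonists; a further 180 s read after EC20 dopamine flagged potentiators.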

For assay [3] the target is unchanged. The experiment in a line: HTS Assay for Allosteric Agonists of the Human D1 Dopamine Receptor: Primary Screen for Potentiators (AID 488982). Also: potency is read from the fitted curve at half-maximal effect. In outline: as §1
The target is the same in assay [4]. The experiment in a line: HTS Assay for Allosteric Agonists of the Human D1 Dopamine Receptor: Primary Screen for Antagonists (AID 488983).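 Also: calcium flux response to an EC80 dopamine challenge measured with no-wash dye; nearly all actives have a fitted effect of over 65% in size.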 Also: potency is read from the fitted curve at half-maximal effect. A digest of the protocol:
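Screening of inducible HEK293 T-REx D1 cells: compound first, EC80 dopamine 180 s later, each phase read kinetically for calcium over 180 s.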

Assay [5] is described as follows: Validation screen for small molecules that induce genotoxicity in human embryonic kidney (HEK293T) cells expressing luciferase-tagged ELG1 (AID 493106). Also: 0% is about no effect. In outline:
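Reporter-gene quantitative HTS in HEK293T cells carrying luciferase-tagged ELG1, whose level climbs under genotoxic stress. Compound exposure lasts 16 hr at 37 °C before luciferase detection.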

Assay [6] has as its target ATPase family AAA domain-containing protein 5 (Homo sapiens) (UniProt Q96QE3). The experiment in a line: Validation screen for small molecules that inhibit ELG1-dependent DNA repair in human embryonic kidney (HEK293T) cells expressing luciferase-tagged ELG1 (AID 493107). Also: nearly all actives have a fitted effect of over 70% in size. Also: potency is read from the fitted curve at half-maximal effect. In outline:
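Quantitative HTS in HEK293T cells carrying luciferase-tagged ELG1, stimulated with 5-fluorouridine alongside compound for 16 hr. Loss of luciferase signal marks inhibition of ELG1 response.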

A short description of assay [7]: Nrf2 qHTS screen for inhibitors: Validation (AID 493153; active = well fitted inhibition curve with a large enough effect in the main read-out, with a control signal flat, not every such curve was filed as active). The conditions noted are these: Potency: luciferase luminescence; viability change: measured here: cytotoxicity max response. In outline:
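Dose-response validation uses reporter A549 cells with firefly luciferase under an antioxidant response element. Compounds stay on cells 18-24 h at 37°C, and luminescence indicates Nrf2-driven transcription.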

Assay [8] can be described thus: qHTS for Inhibitors of Cell Surface uPA Generation: Validation Assay (AID 493164).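 Also: RAW 264.7 macrophage cells exposed to compound for 18 h; 0% is about no effect.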 A digest of the protocol:
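RAW 264.7, 4000 cells/well, o/n plating; cpd 7-pt 1:5 dilution 2.45 nM–38.3 uM final; 18 h, 37 C/5% CO2; ATP-Lite, 5 s luminescence exposure.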

Assay [9] has as its target Galactokinase (Homo sapiens) (UniProt P51570). The assay can be described thus: qHTS Validation Assay for Inhibitors of Human Galactokinase (GALK) (AID 493189). Also: 0% is about no effect. A digest of the protocol:
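Enzyme activity is inferred from ATP consumption: human GALK phosphorylates galactose (100 uM) using 35 uM ATP for 1 h at room temperature, and luciferase-based Kinase-Glo Plus reports unconsumed ATP.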

Assay [10] is described as follows: Validation screen for small molecules that induce DNA re-replication in SW480 colon adenocarcinoma cells (AID 504364). Also: 0% is about no effect. A digest of the protocol:
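Cells are treated 48 hr with test compound, stained 40 min with Hoechst at 37 C, and scanned for nuclear fluorescence; compounds inducing re-replication increase nuclei with elevated intensity.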

Assay [11] has as its target Peptidyl-prolyl cis-trans isomerase NIMA-interacting 1 (Homo sapiens) (UniProt Q13526). The assay can be described thus: qHTS Validation Assay to Find Inhibitors of Pin1 (AID 504536; active = well fitted inhibition curve with a large enough effect in the polarisation, with a control signal flat, not every such curve was filed as active; the % refers to the polarisation;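 also: 0% = full Pin1 enzyme wells and -100% = no-enzyme wells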). A digest of the protocol: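 Fluorescence polarization competition: compounds (titration) displace HiFluor-488-labeled Pin1-1b peptide from Pin1 (0.3 uM final) in pH 7.5 HEPES buffer with DTT, 10 min at room temperature; %Activity normalized to no-enzyme wells, curves fitted.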

The target in assay [12] is Phosphoglycerate kinase, glycosomal (Trypanosoma brucei brucei) (UniProt P07378). The assay can be described thus: qHTS Validation Assay to Find Inhibitors of Phosphoglycerate Kinase (AID 504547).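 Also: control wells lack PGK and mark full inhibition.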 In outline:
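Substrate/PGK mix plus compound; reaction started with GAPDH (100nM final) to form 1,3-BPG; 60 min RT; Kinase-Glo Plus 10 min; luminescence. TEA 100mM pH 7.6, MgCl2 5mM, Tween-20 0.01%.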

The target of assay [13] is phosphoglycerate mutase (Leishmania major) (UniProt Q4Q090). The experiment in a line: qHTS Validation Assay to Find Inhibitors of Phosphoglycerate Mutase (AID 504548).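 Also: end-point luminescence from Kinase-GloPlus after the PGAM reaction; series mostly up to about 58 µM; % is scaled to controls: 0 for no effect and ±100 for the full control effect.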 Conditions: Potency: inhibition qHTS. A digest of the protocol: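 Inhibition of L. major PGAM was assessed by Kinase-GloPlus luminescence following a 45-minute room-temperature reaction with enzyme at 1.25nM final.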
Sequence of phosphoglycerate mutase (Leishmania major) (Q4Q090 1-553): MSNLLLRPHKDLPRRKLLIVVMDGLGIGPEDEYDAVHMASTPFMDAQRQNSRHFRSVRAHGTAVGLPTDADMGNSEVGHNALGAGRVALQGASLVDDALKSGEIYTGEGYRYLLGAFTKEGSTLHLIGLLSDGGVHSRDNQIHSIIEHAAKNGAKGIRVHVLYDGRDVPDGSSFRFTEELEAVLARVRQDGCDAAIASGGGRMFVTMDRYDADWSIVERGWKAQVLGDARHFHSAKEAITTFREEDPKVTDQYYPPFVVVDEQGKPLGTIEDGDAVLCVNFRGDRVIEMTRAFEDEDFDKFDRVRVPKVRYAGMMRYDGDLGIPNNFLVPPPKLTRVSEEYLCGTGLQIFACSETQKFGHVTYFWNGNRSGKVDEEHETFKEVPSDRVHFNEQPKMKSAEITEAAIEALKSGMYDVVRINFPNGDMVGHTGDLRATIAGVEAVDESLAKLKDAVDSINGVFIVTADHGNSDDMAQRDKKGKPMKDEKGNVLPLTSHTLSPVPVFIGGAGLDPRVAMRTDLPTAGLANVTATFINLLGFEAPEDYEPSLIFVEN

The target in assay [14] is Ubiquitin carboxyl-terminal hydrolase 1 (Homo sapiens) (UniProt O94782). The experiment in a line: Inhibitors of USP1/UAF1: Pilot qHTS (AID 504865). Also: nearly all actives have a fitted effect of over 35% in size. Also: potency is read from the fitted curve at half-maximal effect. A digest of the protocol: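 Enzyme-free wells gave the negative control, while test wells held 1nM USP1/UAF1 preincubated with compound for 15 min at room temperature. Ub-Rho at 150nM final started the reaction, and fluorescence at 480/540 nm was recorded kinetically.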
Sequence of Ubiquitin carboxyl-terminal hydrolase 1 (Homo sapiens) (O94782 whole entry, looked up): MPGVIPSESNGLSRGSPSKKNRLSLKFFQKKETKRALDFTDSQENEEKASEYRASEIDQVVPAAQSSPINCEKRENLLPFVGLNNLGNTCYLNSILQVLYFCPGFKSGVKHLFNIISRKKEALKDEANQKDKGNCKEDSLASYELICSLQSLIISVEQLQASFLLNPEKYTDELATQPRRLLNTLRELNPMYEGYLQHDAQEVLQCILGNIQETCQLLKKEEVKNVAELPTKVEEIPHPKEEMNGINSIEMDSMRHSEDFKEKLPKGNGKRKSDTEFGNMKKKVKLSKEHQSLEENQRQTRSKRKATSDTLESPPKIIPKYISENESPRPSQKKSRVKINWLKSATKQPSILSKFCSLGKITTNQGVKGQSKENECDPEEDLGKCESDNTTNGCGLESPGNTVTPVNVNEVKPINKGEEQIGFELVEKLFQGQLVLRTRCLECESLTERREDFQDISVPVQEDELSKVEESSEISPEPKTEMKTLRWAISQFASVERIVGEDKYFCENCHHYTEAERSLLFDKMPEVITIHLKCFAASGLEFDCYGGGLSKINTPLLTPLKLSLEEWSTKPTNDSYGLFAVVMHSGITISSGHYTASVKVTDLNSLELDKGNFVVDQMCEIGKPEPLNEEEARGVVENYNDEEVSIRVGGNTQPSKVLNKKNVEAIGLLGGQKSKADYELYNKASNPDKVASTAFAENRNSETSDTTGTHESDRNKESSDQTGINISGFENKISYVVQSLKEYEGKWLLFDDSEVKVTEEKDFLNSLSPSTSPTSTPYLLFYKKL

Assay [15] in a line: qHTS for Inhibitors of ATXN expression: Validation of Cytotoxic Assay (AID 588349).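 Also: cells exposed to compound for 72 hr; % is scaled to controls: 0 for no effect and ±100 for the full control effect.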 In outline: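 HEK293, compound dose series, 72 hr / 37 degrees C; viability via CellTiter Glo (intracellular ATP).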
Assay [16] is described as follows: qHTS for Inhibitors of ATXN expression: Validation (AID 588378). Also: series mostly up to about 57 µM; % is scaled to controls: 0 for no effect and ±100 for the full control effect; nearly all actives have a fitted effect of over 75% in size. A digest of the protocol:
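After a 2 h attachment and 24 h compound incubation, HEK293-ATXN2-FFLuc wells are read for fluorescence at 405 nm excitation/525 nm emission as a viability measure, then for Bright-Glo luminescence reflecting ATXN2 expression.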

Assay [17] addresses Transient receptor potential cation channel subfamily V member 1 (Homo sapiens) (UniProt Q8NER1). The assay can be described thus: HTS Assay for Compounds that Act as Enhancers of the Vanilloid Receptor 1 (AID 488979). Also: 0% is about no effect. In outline:
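TRPV1-expressing cells loaded with Fluo-8 calcium dye; compounds added and calcium influx read kinetically for 3 min (agonist phase), then capsaicin at EC20 added and read 2 min more for enhancement. Fluorescence ex 480/em 520 nm.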

Assay [18] has as its target Thyrotropin-releasing hormone receptor (Homo sapiens) (UniProt P34981). The assay can be described thus: qHTS for Small Molecule Agonists and Allosteric Enhancers of Human TRH Receptor: Validation Screen for Agonists (AID 493127;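 active = calcium activation more than 3 SD above the typical response in the agonist read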;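 also: intracellular calcium rise by fluo-8 fluorescence before TRH EC20 addition; 0% is about no effect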). The conditions noted are these: TRH receptor agonist cell assay; at 2 µM; stronger effect = higher value. A digest of the protocol:
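Gq-coupled calcium mobilization in TRHR cells after compound addition, monitored kinetically with fluo-8 dye on an FDSS reader.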

Records with an inconclusive call do not appear. Activity calls are given as the source filed them. Unless noted, calls follow the shape of the dose curve; as a rule, active = well fitted curve in the direction sought with a large enough effect; inconclusive = small, poorly fitted or top-dose-only effect, or another doubt; inactive = no such curve, though single readings can be large; an effect the other way counts as inactive or inconclusive.

Sequence of D(1A) dopamine receptor (Homo sapiens) (P21728 whole entry, looked up): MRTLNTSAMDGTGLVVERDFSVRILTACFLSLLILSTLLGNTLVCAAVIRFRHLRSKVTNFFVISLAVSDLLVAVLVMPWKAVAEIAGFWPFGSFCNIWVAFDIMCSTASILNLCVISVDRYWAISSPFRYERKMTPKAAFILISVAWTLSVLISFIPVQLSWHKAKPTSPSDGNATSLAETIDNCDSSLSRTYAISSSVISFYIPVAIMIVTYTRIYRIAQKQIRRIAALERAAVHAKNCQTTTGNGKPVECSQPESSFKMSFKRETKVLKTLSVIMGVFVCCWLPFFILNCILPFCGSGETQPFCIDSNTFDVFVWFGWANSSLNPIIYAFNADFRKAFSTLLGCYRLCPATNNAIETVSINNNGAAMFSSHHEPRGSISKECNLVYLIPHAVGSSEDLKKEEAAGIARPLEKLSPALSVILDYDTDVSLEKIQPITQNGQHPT
Sequence of ATPase family AAA domain-containing protein 5 (Homo sapiens) (Q96QE3 whole entry, looked up, the tested form may be a part): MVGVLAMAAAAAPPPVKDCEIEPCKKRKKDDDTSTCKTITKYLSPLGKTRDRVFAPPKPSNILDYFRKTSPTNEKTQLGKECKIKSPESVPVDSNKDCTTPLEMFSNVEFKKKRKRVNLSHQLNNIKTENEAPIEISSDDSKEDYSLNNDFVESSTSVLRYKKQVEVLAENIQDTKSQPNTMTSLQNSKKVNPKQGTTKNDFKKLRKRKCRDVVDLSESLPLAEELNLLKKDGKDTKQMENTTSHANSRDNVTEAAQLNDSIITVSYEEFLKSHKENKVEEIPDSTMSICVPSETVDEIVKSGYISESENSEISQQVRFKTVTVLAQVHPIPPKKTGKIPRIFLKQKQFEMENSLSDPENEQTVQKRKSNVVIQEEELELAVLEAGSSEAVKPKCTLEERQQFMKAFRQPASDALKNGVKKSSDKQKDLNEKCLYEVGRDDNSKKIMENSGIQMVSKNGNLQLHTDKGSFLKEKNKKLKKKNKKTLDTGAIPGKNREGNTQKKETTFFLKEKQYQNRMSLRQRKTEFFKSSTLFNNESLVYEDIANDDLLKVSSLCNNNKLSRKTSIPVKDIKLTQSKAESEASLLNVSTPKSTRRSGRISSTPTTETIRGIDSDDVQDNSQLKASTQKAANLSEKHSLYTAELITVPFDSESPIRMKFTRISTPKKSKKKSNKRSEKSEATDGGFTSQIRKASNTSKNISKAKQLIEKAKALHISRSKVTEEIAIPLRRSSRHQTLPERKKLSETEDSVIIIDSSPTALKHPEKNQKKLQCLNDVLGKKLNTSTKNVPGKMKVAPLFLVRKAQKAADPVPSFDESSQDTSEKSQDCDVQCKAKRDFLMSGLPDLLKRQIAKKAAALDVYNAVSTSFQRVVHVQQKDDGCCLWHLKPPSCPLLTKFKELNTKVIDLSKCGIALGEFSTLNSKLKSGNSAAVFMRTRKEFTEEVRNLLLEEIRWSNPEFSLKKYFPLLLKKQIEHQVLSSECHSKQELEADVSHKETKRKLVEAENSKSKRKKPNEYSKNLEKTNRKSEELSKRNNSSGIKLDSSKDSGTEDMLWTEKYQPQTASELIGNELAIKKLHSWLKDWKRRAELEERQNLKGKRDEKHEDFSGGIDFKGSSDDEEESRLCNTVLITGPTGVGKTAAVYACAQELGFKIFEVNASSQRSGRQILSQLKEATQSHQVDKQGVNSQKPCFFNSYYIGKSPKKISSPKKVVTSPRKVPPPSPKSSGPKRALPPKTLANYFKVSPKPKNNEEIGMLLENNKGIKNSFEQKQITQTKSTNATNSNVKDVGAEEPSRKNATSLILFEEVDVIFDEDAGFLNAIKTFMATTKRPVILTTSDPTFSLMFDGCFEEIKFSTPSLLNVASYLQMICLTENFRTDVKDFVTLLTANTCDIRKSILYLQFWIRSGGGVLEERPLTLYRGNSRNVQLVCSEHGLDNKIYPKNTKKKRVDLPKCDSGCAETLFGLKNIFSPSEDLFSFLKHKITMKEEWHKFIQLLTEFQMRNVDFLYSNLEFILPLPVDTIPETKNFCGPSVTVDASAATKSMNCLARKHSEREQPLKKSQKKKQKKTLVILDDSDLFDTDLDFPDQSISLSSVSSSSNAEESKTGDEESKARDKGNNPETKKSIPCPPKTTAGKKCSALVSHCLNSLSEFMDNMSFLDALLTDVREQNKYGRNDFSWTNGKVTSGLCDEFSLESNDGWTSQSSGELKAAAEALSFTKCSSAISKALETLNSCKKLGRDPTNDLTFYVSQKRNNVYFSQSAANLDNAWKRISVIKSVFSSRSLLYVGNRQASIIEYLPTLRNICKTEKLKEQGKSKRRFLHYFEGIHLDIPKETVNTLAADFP
Sequence of Phosphoglycerate kinase, glycosomal (Trypanosoma brucei brucei) (P07378 whole entry, looked up): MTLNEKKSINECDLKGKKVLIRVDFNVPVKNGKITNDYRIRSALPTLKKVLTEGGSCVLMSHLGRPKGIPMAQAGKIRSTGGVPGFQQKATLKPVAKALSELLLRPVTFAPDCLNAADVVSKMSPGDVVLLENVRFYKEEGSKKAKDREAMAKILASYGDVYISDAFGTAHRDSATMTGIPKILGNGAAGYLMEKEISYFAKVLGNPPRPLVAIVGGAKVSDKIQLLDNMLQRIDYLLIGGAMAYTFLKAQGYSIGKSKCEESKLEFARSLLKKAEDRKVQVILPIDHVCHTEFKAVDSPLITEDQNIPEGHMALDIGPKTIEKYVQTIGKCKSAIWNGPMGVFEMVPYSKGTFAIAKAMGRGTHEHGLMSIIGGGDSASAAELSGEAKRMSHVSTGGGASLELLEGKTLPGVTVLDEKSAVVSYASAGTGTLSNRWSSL
Sequence of Transient receptor potential cation channel subfamily V member 1 (Homo sapiens) (Q8NER1 whole entry, looked up): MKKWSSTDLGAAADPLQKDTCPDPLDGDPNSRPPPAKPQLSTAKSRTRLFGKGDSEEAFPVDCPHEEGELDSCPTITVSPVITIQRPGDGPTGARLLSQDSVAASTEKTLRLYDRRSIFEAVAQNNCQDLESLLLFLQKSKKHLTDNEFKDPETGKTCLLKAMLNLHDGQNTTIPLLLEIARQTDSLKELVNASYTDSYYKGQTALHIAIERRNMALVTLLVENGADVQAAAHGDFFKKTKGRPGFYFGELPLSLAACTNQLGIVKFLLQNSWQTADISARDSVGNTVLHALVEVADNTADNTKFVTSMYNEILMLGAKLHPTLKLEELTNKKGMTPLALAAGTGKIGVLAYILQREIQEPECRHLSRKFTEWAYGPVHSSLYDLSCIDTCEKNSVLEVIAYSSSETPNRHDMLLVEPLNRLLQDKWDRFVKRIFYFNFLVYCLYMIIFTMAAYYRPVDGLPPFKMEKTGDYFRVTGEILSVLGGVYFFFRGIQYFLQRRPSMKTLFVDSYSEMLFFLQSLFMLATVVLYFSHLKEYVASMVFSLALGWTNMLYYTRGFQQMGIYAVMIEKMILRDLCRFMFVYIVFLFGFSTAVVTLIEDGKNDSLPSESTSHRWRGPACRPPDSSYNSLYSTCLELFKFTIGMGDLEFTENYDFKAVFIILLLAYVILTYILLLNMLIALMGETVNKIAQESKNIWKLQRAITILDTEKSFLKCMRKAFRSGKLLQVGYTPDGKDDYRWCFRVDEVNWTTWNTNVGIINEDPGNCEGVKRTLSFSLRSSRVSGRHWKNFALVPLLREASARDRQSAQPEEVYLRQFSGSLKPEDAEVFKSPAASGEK
Sequence of Peptidyl-prolyl cis-trans isomerase NIMA-interacting 1 (Homo sapiens) (Q13526 whole entry, looked up): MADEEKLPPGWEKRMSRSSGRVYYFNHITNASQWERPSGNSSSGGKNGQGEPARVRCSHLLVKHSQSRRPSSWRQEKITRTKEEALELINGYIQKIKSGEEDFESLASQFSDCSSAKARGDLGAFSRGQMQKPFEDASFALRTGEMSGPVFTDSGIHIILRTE

As to `Oc1cc(O)c2c(c1)O[C@H](c1ccc(O)c(O)c1)[C@@H](O)C2`, the outcome in assay [1] and in [8] was inactive. Also, the Potency entry in assay [2], in assay [3], in assay [4], in assay [5], in assay [6] and in assay [7] was “inactive” throughout. The Potency entry in assay [9], in [10], in assay [11], in assay [12], in assay [13] and in assay [14] was “inactive” in each case. In addition, the Potency entry in [15] and in assay [16] was “inactive” throughout. For the same compound, the viability change in assay [7] turned out to be 1.23%.

For the compound `OC[C@H]1NC[C@@H](O)[C@@H]1O`, the result in assay [17] was inactive. For the same compound, the Potency result in assay [2], in assay [3], in assay [4], in [5], in assay [6] and in [7] was “inactive” each time. Moreover, the Potency entry in assay [9], in assay [10], in assay [11], in assay [12], in assay [13] and in assay [14] was “inactive” in each case. Moreover, the Potency result in assay [15] and in [16] was “inactive” each time. The activation in [18] was 1.19% (inactive). Further, in assay [7], the viability change turned out to be 4.02%.

`CCCCOC(=O)NS(=O)(=O)c1sc(CC(C)C)cc1-c1ccc(Cn2c(CC)nc3c(C)cc(C)nc32)cc1`: the result in assay [17], in [1] and in assay [8] was inactive. The Potency result in assay [3], in assay [5], in assay [9], in assay [11] and in assay [12] was “inactive” in each case. The Potency in [6] was 8.2 µM (active); in [14] it was 56.2 µM (active). In assay [18], the activation was 2.25% (inactive).

On to `O=C(O)C1CCCNC1` (configuration not stated), for which the result in [17] and in [1] was inactive. Moreover, the Potency in assay [3] was 2.31 µM (active). In addition, the Potency result in assay [4], in [6], in assay [7], in assay [9], in [10] and in assay [11] was “inactive” each time. The Potency result in [12], in assay [13], in [14], in [15] and in [16] was “inactive” each time. Also, the activation in assay [18] is 0.625% (inactive). In addition, the viability change in assay [7] came out at 1.96%.

`COc1ccc2c(c1)CCC1C2CC[C@@]2(C)C1CC[C@@H]2NCCCCCCN1C(=O)C=CC1=O` (some centres not stated): the outcome in assay [1] and in assay [8] was inactive. Further, the Potency result in assay [2], in assay [3], in assay [4], in assay [5], in assay [6] and in assay [7] was “inactive” each time. In addition, the Potency result in assay [9], in assay [10], in assay [11], in [12], in assay [13] and in assay [15] was “inactive” throughout. For the same compound, in assay [16], the Potency entry was “inactive”. The activation in [18] is 0.25% (inactive). Also, the viability change in assay [7] was -5.2%.

Take `NC(=Nc1ccccc1)NC(=O)c1nc(Cl)c(N)nc1N`: the outcome in [17], in assay [1] and in [8] was inactive. Moreover, the Potency result in [3], in [7], in assay [9], in assay [11], in assay [13] and in assay [14] was “inactive” in each case. The Potency entry in assay [16] is “inactive”. Further, the Potency in [4] is 12.6 µM (active). Besides, the activation in assay [18] is 0.312% (inactive). Further, the viability change in assay [7] is -16.8%.

As for `CN(C)C(=O)/N=N/C(=O)N(C)C`, the result in assay [17], in assay [1] and in assay [8] was inactive. For the same compound, the Potency entry in assay [3], in assay [4], in [7], in assay [9], in [10] and in assay [11] was “inactive” throughout. Moreover, the Potency entry in [12], in assay [13], in assay [14], in assay [15] and in assay [16] was “inactive” throughout. Moreover, in assay [18], the activation is 0.75% (inactive). In addition, the viability change in [7] turned out to be 1.53%.

(Values after PubChem BioAssay (NCATS).)
